Test results published in PubChem BioAssay AID463173 (ICCB-Longwood Screening Facility, Harvard Medical School, 2010).
The campaign covered roughly 52,000 compounds. About 4,300 (8.3%) were called active. For the sample, actives were picked, then their nearest neighbours and some compounds at random. Values without a mark were called inactive. Rule as the data show it: active = survival mostly below about 52% (no sharp cut-off); inactive = mostly above about 56%.

The compounds below were run on DeltatarO mutant (assay: growth inhibition of S. aureus wild type versus tarO mutant, primary screen, teichoic acid synthesis inhibitors, RN4220, OD600 (AID 463173)). Details: OD600, 18 h, hits give low values, screened at 18.75 µg/mL (by protocol).

SMILES	survival
Cc1cccc(NC(=O)c2sc3ncnc(N(C)C4CCCCC4)c3c2C)c1C	118%
CCOC(=O)c1ccc(NC(=O)CC2Sc3ccc(C(F)(F)F)cc3NC2=O)cc1 (stereo not given)	78%
CCOc1ccc(NC(=O)NCCN2CCN(c3cccc(C)c3C)CC2)cc1	60%
CCC1(c2ccccc2)NC(=O)NC1=O (stereo not given)	98%
CCN1c2ccccc2-c2nc(SCC(=O)Nc3cc(OC)cc(OC)c3)ncc2S1(=O)=O	37% (active)
CCCOC(=O)c1c(NC(=O)C2c3ccccc3Oc3ccccc32)sc2c1CCCC2	77%
COc1ccc(OC)c(CCNC(=O)c2cc3c(=O)n(C)c4ccccc4c3n2C)c1	43% (active)
CCOC(=O)c1ccccc1NC(=O)N1CCc2c(sc(C)c2CC)C1c1ccccc1 (stereo not given)	124%
CCOC(=O)c1c(NC(=O)CSc2cn(CCNC(=O)c3c(F)cccc3F)c3ccccc23)sc2c1CCC2	93%
COc1ccccc1NC(=O)c1c(-c2ccc(C)cc2)nnc2ccccc12	105%
CCc1oc(C(=O)O)cc1CN	97%
Cc1ccc2oc(=O)c3cnn(CC(=O)N4CCN(c5ccc(F)cc5)CC4)c3c2c1	106%
Cc1cccc(C)c1Nc1nc2ccccc2nc1NS(=O)(=O)c1ccccc1	79%
Cc1ccc(O)c(C(CC(=O)NCC2(c3ccccc3)CCCC2)c2ccccc2)c1 (stereo not given)	82%
Cc1cccc(OC(=O)c2cc(-c3ccc4c(c3)OCCO4)on2)c1C	-1% (active)
Cc1ccc2ncc3c(-c4ccc(F)cc4)nn(CC(=O)Nc4ccccc4C)c3c2c1	101%
COc1ccc2c(Sc3ccccc3)c(C(=O)NCCCN3CCCCC3)[nH]c2c1	54%
COc1ccc(Br)cc1C(=O)Nc1ccc2oc(-c3cccnc3)nc2c1	117%
Clc1ccccc1-c1nnc(COc2ccccc2)o1	50%
O=C(NCc1ccc(Cl)cc1)c1ccc2oc(=O)n(Cc3ccccc3)c2c1	109%
Cc1cccc(C(=O)Nc2sc3c(c2C(=O)O)CCCC3)c1	23% (active)
CCc1nnc(NC(=O)c2nc(SCc3cccc(C)c3)ncc2Cl)s1	5% (active)
CCOC(=O)c1ccc(Nc2nc3ccc(C(=O)c4ccccc4)cc3n3c(C)nnc23)cc1	109%

SMILES	survival
Cc1ccc(Cl)cc1-n1ncc2c(N3CCC(C)CC3)ncnc21	128%
CCOC(=O)c1[nH]cnc1C(=O)Nc1ccc(F)cc1	64%
Cc1ccc(C)c(N2CCN(c3ncnc4onc(C)c34)CC2)c1	90%
Cc1ccc(Cl)cc1N1CCN(C(=O)C(C)n2ncn3cccc3c2=O)CC1 (stereo not given)	66%
Cc1ccc(Nc2c(-c3ccc(N4CCOCC4)cc3)nc3ncccn23)cc1	139%
COc1ccccc1CNc1ccc(-c2nc(-c3ccco3)no2)cc1[N+](=O)[O-]	45%
CCc1ccccc1NC(=O)c1noc2c1CC(C(C)(C)C)CC2 (stereo not given)	-6% (active)
COc1ccc(-c2nnc(SCc3cccc(Cl)c3)o2)cc1	22% (active)
COc1ccccc1CNC(=O)CCS(=O)(=O)c1ccc2c(c1)CC(C)N2C(=O)C1CC1 (stereo not given)	8% (active)
COc1ccc(CCC(=O)NCCc2csc(-c3ccc(C(F)(F)F)cc3)n2)cc1	73%
Cc1ccc(-c2nc(NC(=O)CSc3ncnc4sc5c(c34)CCC(C)C5)ns2)cc1 (stereo not given)	69%
O=C(NCc1ccccc1Br)c1ccc2c(c1)nc1n2CCOC1	-1% (active)
Cn1nc(C(=O)N2CCN(c3ccccc3)CC2)c2c1-c1ccccc1S(=O)(=O)C2	51%
COc1ccc(C)cc1NC(=O)CCc1c(C)nn(-c2ccc(N3CCCCC3)nn2)c1C	78%
Cc1cc2c(cc1S(=O)(=O)N(C)CC(=O)Nc1ccc(C#N)cc1)OCC(=O)N2	76%
CCCCNC(=O)c1cnn2c(C)c(Cc3c(F)cccc3Cl)c(C)nc12	135%
COc1ccc(F)cc1NC(=O)C1CCN(c2nc(-c3ccc(OC)c(OC)c3)no2)CC1	48%
Cc1ccc(-c2cc(-c3ccccc3)nc(N3CCCC3)n2)cc1	115%
Cc1ccc(C(=O)Nc2ccc3oc(-c4ccccc4C)nc3c2)cc1	65%
CN(C)CCCNc1c2c(nc3cc(-c4cccc(F)c4)nn13)CCC2	103%
Clc1ccc(-c2noc3ncnc(NC4CCCCC4)c23)cc1	21% (active)
Cc1ccc(NC(=O)CCNS(=O)(=O)c2ccc3c(c2)CCCC(=O)N3)cc1	77%
CC1=C(c2ccc(C)c(C)c2)S(=O)(=O)N=C1N1CCC(C(=O)NC(C)Cc2ccco2)CC1 (stereo not given)	83%

SMILES	survival
COC(=O)c1ccc2c(=O)n(CCCCCC(=O)N3CCN(c4cc(Cl)ccc4C)CC3)c(=O)[nH]c2c1	129%
CC(CNC(=O)c1sc2ncccc2c1-n1cccc1)c1ccccc1 (stereo not given)	102%
CC(C)c1ccc(CNc2nc(-c3ccco3)nn2C(=O)c2ccc([N+](=O)[O-])cc2)cc1	79%
CC(=O)c1cccc(NC(=O)CN2C(=O)c3ccccc3Sc3ncccc32)c1	95%
CCSc1ncc(Cl)c(C(=O)Nc2sc3c(c2C(=O)NCCCOC)CCCC3)n1	108%
Cc1ccccc1C(=O)Nc1cccc(OCc2cc(=O)n3c4c(sc3n2)CCCC4)c1	101%
CC(=O)c1cccc(-n2c(CCC(=O)O)ccc2-c2ccccc2)c1	74%
CCc1ccc(NC(=O)N2CCOc3ccc(Cl)cc32)cc1	65%
CC1CCN(S(=O)(=O)c2ccc(C(=O)Nc3nc4ccc(F)cc4s3)cc2)CC1	46% (active)
O=C(c1ccccc1)n1nnc2ccccc21	106%
Cc1ccc(NC(=O)C(=O)NCC(c2cccnc2)N2CCN(c3ccccc3F)CC2)cc1Cl (stereo not given)	73%
O=C(CCn1cnc2onc(-c3ccc(F)cc3)c2c1=O)Nc1cccc(C(F)(F)F)c1	96%
CC(=O)Nc1ccc(-c2cn(CC(=O)NN)cn2)cc1	111%
CCOC(=O)c1[nH]c2c(c1Cc1ccccc1)C(=O)CC(c1ccccc1)C2 (stereo not given)	64%
O=C(CCS(=O)(=O)c1nc(-c2ccc3c(c2)OCO3)cc(C(F)(F)F)n1)Nc1ccc(F)c(Cl)c1	23% (active)
O=C(Nc1ccc(-c2nc3cc(Cl)ccc3o2)cc1)c1cc(Br)ccc1Cl	93%
CCOc1ccccc1-c1cc(C(=O)N/N=C(\C)c2ccco2)[nH]n1	85%
CCC(=O)Nc1sc2c(c1C(=O)Nc1ccc(Br)cc1)CCCCC2	135%
O=C1OCCC1Sc1nc2ccccc2n1Cc1ccccc1 (stereo not given)	73% (active)
Cc1ccc(NC(=O)C2CCN(c3ncccn3)CC2)cc1F	53% (active)
Cc1ccc(C)c(NC(=O)Cn2cnc3c(oc4ccccc43)c2=O)c1	82%
O=C(NC1CCCC1)C1CCCN(S(=O)(=O)c2ccc(-n3cnnn3)cc2)C1 (stereo not given)	72%
Cc1ccc(C)c(NC(=O)c2nc(S(=O)(=O)Cc3ccc(F)cc3)ncc2Cl)c1	99%

SMILES	survival
COc1ccccc1-c1cc(C(F)(F)F)nc(S(=O)(=O)CCCC(=O)Nc2cc(C)ccc2O)n1	47% (active)
COc1ccccc1-c1nnc(C2CCN(C(=O)c3cccc(Cl)c3)CC2)o1	88%
CCN(C(=O)CSc1nc2ccccc2[nH]1)c1ccccc1	85%
COCCCNC(=O)c1cc(-c2cccnc2)nc2ccc(S(=O)(=O)N3CCC(C)CC3)cc12	113%
O=C(O)c1ccc(CN2CCCCC2)cc1	79%
Cc1ccccc1Cn1c(=O)n(-c2ccc(Cl)cc2)c(=O)c2c3c(sc21)CCCC3	114%
CCOC(=O)c1cccc(NC(=O)Nc2ccc3c(c2)N(C)C(=O)c2ccccc2S3)c1	92%
COc1ccc(-c2onc(C)c2C)cc1S(=O)(=O)NCc1ccco1	67%
CCn1c2ccccc2c2cc(CN3CCN(Cc4ccccc4F)CC3)ccc21	7% (active)
COc1ccc(C)cc1-n1nnc(C(=O)Nc2cccc(SC)c2)c1C	86%
CCn1cc(C(=O)N2CCN(c3ccccc3F)CC2)c(=O)c2cc(S(=O)(=O)N(C)C3CCCCC3)ccc21	79%
Cc1ccc(-n2c(SCC(=O)Nc3ccc4c(c3)OCO4)nc3c([nH]c4ccccc43)c2=O)cc1	128%
Cc1cc(C)c(S(=O)(=O)Nc2nnc(C(F)(F)F)s2)c(C)c1	36% (active)
Cn1cc(-c2cc3n(n2)CCC(=O)N3CCCC(=O)NCc2ccc(Cl)cc2)c2ccccc21	122%
COc1ccc(-c2nc3ccccc3o2)cc1NC(=O)C(C)Oc1ccc(Cl)cc1Cl (stereo not given)	38% (active)
CCc1ccc(C2c3c(oc4ccc(F)cc4c3=O)C(=O)N2CCc2ccc(OC)cc2)cc1 (stereo not given)	94%
CCc1ccc(S(=O)(=O)NCc2ccc3c(c2)CCN3C(=O)c2ccc(C)cc2)cc1	71%
CCOC(=O)c1cc(OC(=O)c2cc(OC)cc(OC)c2)n(-c2ccccc2)n1	62%
CC(C)(C)C1CCc2c(sc(NC(=O)c3ccncc3)c2C(=O)Nc2ccccc2Cl)C1 (stereo not given)	71%
Cc1ccc(C(C)C)c(OCC(=O)NCC2(N(C)C)CCCCC2)c1	95%
CC(C)(C)c1ccc(C(=O)NCC(=O)OCc2cc(=O)n3nc(C4CC4)sc3n2)cc1	85%
